Data published in ChEMBL document CHEMBL3988442, “University of Dundee, Small-Polar-MMV Screening Library” (2021).
Screen size: about 48,000 compounds; about 13,000 (27%) showed an effect of 50% or more. Some of the results follow.

What follows are compounds tested on Wolbachia pipientis (assay: Anti-Wolbachia Cell-Based Screen). Details: 5 µM.
Assay type: functional
Design: scale not given: in the data most compounds retested in dose-response had high values

Structure (SMILES) | Percent Effect [%]
CC(C)Oc1cc(N2CCCC(O)C2)nc(N)n1 (configuration not stated) | -24.67
N#Cc1ccc(Oc2cc(F)c(CN3CCCC3)c(F)c2)nc1 | 28.32
Cc1ccnn1CCC(=O)N1C[C@H]2CC[C@@H]1CN(CC(=O)N(C)C)C2 | -3.709
CCOc1ccc(NC(=O)N(CCC#N)Cc2ccccn2)cc1F | -26.47
COC(=O)c1ccc2c(-c3ccnc(N[C@@H](C)CO)n3)c[nH]c2c1 | 96.47
CCc1c(C)[nH]c(C(C)(N)CC)nc1=O.Cl (configuration not stated) | 22.39
CCc1cc(NC(=O)C2CCCN(C(=O)NCC(C)C)C2)[nH]n1 (configuration not stated) | 96.52
OCCNc1nccc(-c2c[nH]nc2-c2ccncc2)n1 | 131
COc1ccc(CNC2CCCc3nc(N(C)C)ncc32)c(OC)c1 (configuration not stated) | 113.1
O=C(c1cnccn1)N1CCC2(CCN(Cc3ccsc3)CC2)CC1 | 105.9
C/C=C(/C)C(=O)NS(=O)(=O)c1ccc(C(F)(F)F)cc1 | -1.888
O=C(c1cn(-c2ccccc2Cl)nn1)N1CCCSCC1 | 0.4154
CCc1cnc(CN2CCOC(c3nc(C)n[nH]3)C2)o1 (configuration not stated) | -1.85
CN1CCN(C(=O)c2cnsn2)c2cc(F)ccc21 | 151.8
Cn1c2c(ccc1=O)CC(NC(=O)c1ccsc1)CC2 (configuration not stated) | 116.4
O=C(CCn1cccn1)NCC(c1cccs1)N1CCOCC1 (configuration not stated) | 0.8626
CCC(C)(CC(=O)OC)NC(=O)c1ccc2[nH]ccc2c1 (configuration not stated) | -0.3166
O=C(NCc1cccnc1)c1nc2c(s1)CCCN2c1ncccn1 | -3.859
Cc1cc(CNC(=O)N2CCN(c3ccccc3)CC2)no1 | 0.5807
COc1ncccc1NC(=O)N1CCC(C(=O)NC(C)C)CC1 | 0.676
CC(C)C(=O)N1CCC2(CN(CC3CCCC3)C2)C1.O=C(O)C(F)(F)F | -3.433
CCSc1nsc(NC(=O)COc2ccc3c(c2)OCO3)n1 | 106.2
CN1CCc2cc(C(=O)N(C)C)c(NCC3CC3)nc2CC1.O=C(O)C(F)(F)F.O=C(O)C(F)(F)F | 92.24
CC(=O)N1CCN(C(=O)NCCCN(C(C)C)S(C)(=O)=O)CC1 | -2.467
Cc1ccc(C)c(CN2CCCn3nc(CNS(C)(=O)=O)cc3C2)c1 | -10.08
Cc1nc(CNC(=O)[C@@H]2CCCN2C(=O)OC(C)(C)C)cs1 | -12.19

Structure (SMILES) | Percent Effect [%]
O=C(c1ccc2occc2c1)N1CCC(C(=O)O)(n2cccn2)CC1 | 17.51
Cl.NC[C@H]1CC[C@H](c2c(C(N)=O)sc3ccccc32)CC1 | 138.4
COc1cccc(CC(=O)N2CCC(Cc3nnc(SC)n3C)CC2)c1 | 13.49
Cc1noc(C)c1CN(C)Cc1csc(-c2ccc(C(C)C)cc2)n1 | -1.572
Cc1cc(-c2cnc(NC3CC3)nc2-c2ccoc2C)on1 | 65.28
Cc1nc(CN2CCN(CC(=O)Nc3c(C)cccc3C)CC2)no1 | 0.7695
NCC(=O)N1CCCC(O)(CN2CCN(c3ccccc3)CC2)CC1 (configuration not stated) | 149.6
CN1CC2(CCN(Cc3cccc(C#N)c3)CC2)CC1=O | 2.767
CC(Cn1cccn1)NC(=O)NCc1cccnc1OC1CCCC1 (configuration not stated) | 11.91
N#Cc1ccc(C(=O)N(C2CC2)C2CC(=O)NC2=O)cc1 (configuration not stated) | -1.854
Cc1ccc(-n2nnnc2SCN2CCCCC2=O)cc1C | -13.91
CC1CN(Cc2ccccc2)CCCN1CCCS(C)(=O)=O (configuration not stated) | -4.156
O=C(O)[C@@H]1CN(C(=O)Cc2ccccc2Cl)C[C@H]1C1CC1 | 117.2
CCN(C(C)=O)C(c1cccnc1)c1cc(C)cc(C)c1 (configuration not stated) | 0.6077
COc1ccc(C[C@H]2CN(Cc3ccoc3)CC[C@@H]2OC)cc1.O=C(O)C(F)(F)F | 76.48
COCCN1CCCC(c2ncc(C(=O)N3CCOCC3)c(C)n2)C1 (configuration not stated) | 169
COc1cccc(OC2CN(C(=O)C3CCCN(C(=O)N(C)C)C3)C2)c1 (configuration not stated) | -3.604
CCc1ccccc1C(=O)N1CCN(S(C)(=O)=O)[C@@H](C)C1 | 7.255
CC(C)C(C(=O)NCc1ccccc1-n1cccn1)N(C)C (configuration not stated) | -20.85
Cc1cc(C)n(C2CN(CC(O)c3ccc(F)cc3)C2)n1 (configuration not stated) | -3.479
CC(C)Cc1noc(CN2CCCC(CNS(N)(=O)=O)C2)n1 (configuration not stated) | 6.336
O=C(c1cccs1)N1CCC2(CC1)CC(Oc1ccccc1)CO2 (configuration not stated) | 6.178
CCN1CCC(CNCc2cc(OC)ccc2OC)C1 (configuration not stated) | 4.75
CCOCc1nc2c(c(N(C)Cc3snnc3C)n1)CCNCC2 | 2.794
Cc1nn2c(N3CCC(O)C3)cc(-c3ccccc3)nc2c1C (configuration not stated) | 3.691
CCN(CC)C(=O)Cn1c(-c2ccc(Cl)cc2)nc(C)c(CCO)c1=O | 119.6

Structure (SMILES) | Percent Effect [%]
CCc1ccc(CN2CCc3c(nnn3C)C2COC)cc1.O=C(O)C(F)(F)F (configuration not stated) | -3.58
Cc1cc(C)n(CC2CCCCN2Cc2cscn2)n1 (configuration not stated) | 2.934
CNc1cc2c(nn1)CCN(C(=O)c1ccc(-n3nccc3C)cc1)C2 | -6.131
O=C1N[C@@H]2CCN(C(=O)c3ccccc3)[C@@H]2C(=O)N1Cc1ccccc1 | -7.073
CCn1cnnc1CNC(=O)NCC(C)(CC)N1CCOCC1 (configuration not stated) | -7.317
Cc1cc(CN2C[C@@H]3CN(C(=O)c4cccn4C)CCO[C@@H]3C2)no1.O=C(O)C(F)(F)F | 9.61
CO[C@@H]1CCN(S(=O)(=O)c2cn(C)cn2)[C@H]1Cc1cnn(C)c1.O=C(O)C(F)(F)F | 2.669
CN1CCN(C2CCN(C(=O)CCC3CCCC3)CC2)CC1.O=C(O)C(=O)O | 6.776
CC(C)c1csc(C(=O)N(C)c2ccc(Br)cn2)n1 | -10.23
CC(C)NC(=O)N1CCN(C(=O)N(C)C)CC2(CC(=O)N(C)C2)C1 (configuration not stated) | 11.38
Cc1ccc(-c2noc([C@@H]3C[C@H](NC(=O)NC(C)C)CN3C)n2)cc1 | -7.192
O=C(C1CC1)N1C[C@H]2CNC[C@@]2(C(=O)NCCCc2ccccc2)C1 | -23.56
COc1ccc2c(c1)CC(C1CCOCC1)N(C(=O)c1ccnn1C)C2 (configuration not stated) | 146.4
CC(NC(=O)Nc1cccnc1N1CCOCC1)c1ccccn1 (configuration not stated) | -6.169
COc1c2ccc(C(=O)NCCCn3ncccc3=O)cc2nn1C | 16.19
Cc1cc(C)n(CC2CCCN2CC(=O)Nc2nncs2)n1 (configuration not stated) | -0.6534
CN1CCCc2sc(C(=O)NC3CC3)nc21 | -6.027
Fc1ccc(-c2noc(CN3CCC(c4cc[nH]n4)CC3)n2)cc1 | -73.45
NC(=O)c1cccc(CCNC(=O)N2Cc3ccccc3C2)c1 | 2.881
Cc1occc1C(=O)N(CCN(C)C)Cc1ccccn1 | -8.298
Cc1cc(NC(C)C(=O)N2CCN(c3ncccn3)CC2)ccc1F (configuration not stated) | -7.766
CN1CCC(Cc2cncc(-c3ccccc3C(=O)O)n2)C1 (configuration not stated) | 111.7
O=S(=O)(c1cc(F)ccc1F)n1cc(Cl)cn1 | 95.85
CC(C)n1cnnc1CN(C)CC1CCCNC1 (configuration not stated) | -3.149
CCn1cc(NC(=O)c2cccc(CN3C[C@@H](C)O[C@@H](C)C3)c2)nn1 | 90.95
CNc1nc(C2CCCN2C(C)=O)nc2c1CN(C1CCCC1)CC2 (configuration not stated) | 121.2

Structure (SMILES) | Percent Effect [%]
O=C(CN1CCCC1Cn1cncn1)NCCOc1ccc(F)cc1 (configuration not stated) | 135.9
Cc1cc(C)c(CNC(=O)NCC2CCCO2)c(=O)[nH]1 (configuration not stated) | -10.27
CC(C)NS(=O)(=O)c1cc(C(=O)O)cc(-c2ccccc2F)c1 | 2.884
COC(=O)C1CN(Cc2ccn(-c3ccc(F)cc3)n2)CCO1 (configuration not stated) | -3.694
CC(C(=O)NC(C)(C)C)N1CCC(C(=O)Nc2cnccn2)CC1 (configuration not stated) | -9.659
Nc1cccc(C2CN(C(=O)CN3CCOCC3)CCO2)n1 (configuration not stated) | 104.8
Cc1cncc(C(=O)NCC2COCc3c(C)nnn3C2)c1 (configuration not stated) | -1.908
Cc1cccc(CNC2CC(=O)N(Cc3cccc(F)c3)C2)c1 (configuration not stated) | 24.38
Cc1ccc2nc(C(=O)N3C[C@@H](C(=O)O)[C@H](c4cccnc4)C3)cn2c1 | 96.84
c1ccc(CN2CCc3ncnc(-c4cncnc4)c3CC2)nc1 | -4.171
CCS(=O)(=O)c1ccc(N2CCC(NC(=O)c3ccccn3)CC2)cc1 | 1.284
CCc1nc(CN2CCOC(CN(C)c3cccnn3)C2)cs1 (configuration not stated) | -6.381
O=S(=O)(Cc1ccccc1)NCC1CCN(c2cnccn2)CC1 | -2.116
N#Cc1ccsc1N1CCC(Sc2ccncc2)C1=O (configuration not stated) | 81.54
Cc1ccoc1CNCc1nnc2n1CCCC2C(F)(F)F (configuration not stated) | -14.27
CCCc1ccc(CN2CCN(C(=O)N(C)C)[C@@H]3CS(=O)(=O)C[C@@H]32)o1 | 6.47
O=C1NCCO[C@H]2CN(C(=O)c3cccs3)CC[C@@H]12 | -55.85
COCCNC(=O)c1ccoc1CN1c2ccccc2CC1C (configuration not stated) | -13.79
O=C(NCc1cnc2n1CCN(Cc1ccsc1)CC2)C1CCC1.O=C(O)C(F)(F)F | -9.045
O=C(O)C1(O)CCN(c2ccc3cccc(Cl)c3n2)CC1 | 102.6
CC(C)Oc1cc(N2CC[C@H](CO)[C@@H](O)C2)nc(N)n1 | -19.56
Cc1cc(C)nc(Nc2cccc(C3CCCN(C)C3)n2)n1.O=CO (configuration not stated) | -4.261
Nc1nccc(C2CCCN2CCc2ccccc2)n1 (configuration not stated) | 168.1
CCn1ncc(CN2CCC(O)(Cn3ccc4ncccc43)CC2)c1C | 101.2
